nsP2pro inh: inhibitors of chikungunya virus nsP2 protease. Q8JUX6. FRET peptide cleavage, nsP2pro, fluorescence 1 h. Potency, µM (highest dose often 24.9 µM), for inactives: top-dose activity change, negative = inhibition, actives largely listed as inhibitors. hit rate 1.1% among 31,000; further: nearly all actives have a fitted effect of over 60% in size
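Enzyme 150 nM, substrate 2.5 uM (both final); Tris-HCl 10 mM pH 8.0 + 0.01% Tween 20; cpd up to 25 uM, 7 pts; 15 min preinc., 1 h RT; fluorescence ex 525/em 598.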
CHIKV nsP2 cell: cell-based CHIKV nsP2 protease inhibition, secondary | shares compounds with nsP2pro inh | cell-based CHIKV nsP2 protease reporter assay | Potency, µM (highest dose often 51.1 µM), without a hit: at the highest dose activity change, negative = inhibition, most hits filed as inhibitors | hit rate 10% among 450 | AID 1964100; further: nearly all actives have a fitted effect of over 70% in size
Target sequence (Q8JUX6 220-798 limits assumed): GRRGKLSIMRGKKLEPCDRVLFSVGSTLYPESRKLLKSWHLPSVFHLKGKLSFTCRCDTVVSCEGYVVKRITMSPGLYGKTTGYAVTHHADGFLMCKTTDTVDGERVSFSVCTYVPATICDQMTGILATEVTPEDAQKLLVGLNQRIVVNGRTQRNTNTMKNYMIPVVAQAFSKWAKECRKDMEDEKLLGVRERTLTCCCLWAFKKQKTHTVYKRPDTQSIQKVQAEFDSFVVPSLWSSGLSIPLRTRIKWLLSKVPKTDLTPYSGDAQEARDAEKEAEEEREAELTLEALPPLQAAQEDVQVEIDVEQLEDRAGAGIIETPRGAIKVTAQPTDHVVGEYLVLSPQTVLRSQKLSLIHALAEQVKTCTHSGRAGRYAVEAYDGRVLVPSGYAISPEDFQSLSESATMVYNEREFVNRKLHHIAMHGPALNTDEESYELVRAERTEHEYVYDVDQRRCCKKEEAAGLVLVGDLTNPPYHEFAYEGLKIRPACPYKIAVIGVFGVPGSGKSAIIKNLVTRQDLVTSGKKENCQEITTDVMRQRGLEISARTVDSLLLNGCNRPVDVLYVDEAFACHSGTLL
CHIKV NSP2 FL: inhibits full-length CHIKV NSP2 enzyme; hit rate 39% among 410; Full-length CHIKV NSP2 protease enzymatic counterscreen; Potency, µM (top dose mostly 50.7 µM), for inactives: top-dose activity change, negative = inhibition, most hits filed as inhibitors; shares compounds with nsP2pro inh; AID 1964101; further: nearly all actives have a fitted effect of over 65% in size
Furin counter: human furin inhibition, counterscreen for nsP2pro inhibitors; Recombinant human furin enzymatic counterscreen, fluorogenic substrate; hit rate 6% among 410; AID 1964102; Potency, µM (top dose mostly 50.6 µM), for inactives: at the highest dose activity change, negative = inhibition, actives largely listed as inhibitors; shares compounds with nsP2pro inh
nsP2 NS23 pep: nsP2pro inhibition on native NS2/3 peptide substrate; Purified CHIKV nsP2 protease, endogenous NS2/3 peptide cleavage; Potency, µM (highest dose often 51 µM), for the others: top-dose activity change, negative = inhibition, usual class: inhibitors; shares compounds with nsP2pro inh; hit rate 34% among 410; further: nearly all actives have a fitted effect of over 55% in size
Papain cs: inhibits papain in a CHIKV nsP2 protease selectivity counterscreen | AID 1964104 | hit rate 5% among 410 | purified papain protease activity, enzymatic inhibition | Potency, µM (series often up to 51 µM), without a hit: at the top dose activity change, negative = inhibition, usual class: inhibitors | shares compounds with nsP2pro inh
nsP2pro confirm: confirmation of CHIKV nsP2 protease inhibitors | shares compounds with nsP2pro inh | CHIKV nsP2 protease enzymatic activity, qHTS | Potency, µM (doses to about 25.5 µM), without a hit: at the top dose activity change, negative = inhibition, most hits filed as inhibitors | hit rate 43% among 410; further: nearly all actives have a fitted effect of over 75% in size
HCV NS3 4A cs: inhibits HCV NS3/4A protease in an nsP2pro selectivity counterscreen; shares compounds with nsP2pro inh; hit rate 20% among 410; HCV NS3/4A protease biochemical counterscreen; AID 1964106; Potency, µM (titrated, usually from 50.9 µM), hits mostly inhibitors; further: nearly all actives have a fitted effect of over 55% in size
* hit, by the source's call; i = inactive; ? = inconclusive; ! = not active in a repeat; [ ] = remark or other dose. This is one part of a sample in which hits are shown more often than they occur. The call rests on the fitted dose curve. On the % scale 0 is the no-effect control and ±100 the full control effect; potency means the concentration at half of the fitted maximal effect.

SMILES	nsP2pro inh	others
CCCCCCCCCCCCCCCCCCCC(=O)O	?	CHIKV nsP2 cell=-23%;CHIKV NSP2 FL=4.1µM*;Furin counter=-5%;nsP2 NS23 pep=-19%;Papain cs=21µM*;nsP2pro confirm=2.8µM*;HCV NS3 4A cs=i
CCS(=O)(=O)c1ncc(Cl)c(C(=O)N(Cc2ccccc2)Cc2ccco2)n1	11µM*	CHIKV nsP2 cell=3.3µM*;CHIKV NSP2 FL=16µM*;Furin counter=-3%;nsP2 NS23 pep=5.2µM*;Papain cs=-6%;nsP2pro confirm=4.5µM*;HCV NS3 4A cs=i
Cc1ccc(C(=O)N2CC(Oc3ccc(F)c(C)c3)C2)cc1	-12%[39.2 µM]
O=C1CC(c2c(F)cccc2Cl)c2c(ccc3ccccc23)N1 (stereo not given)	-15%
C[C@]12CCCN1CC1=NNC(=O)c3cc(F)cc4[nH]c2c1c34	-11%
COc1cc(C2Oc3c(OC)cc(CCCO)cc3C2CO)ccc1O (stereo not given)	81%
COc1cccc2cc(-c3nc(C4CCC(C(=O)O)CC4)n4ncnc(N)c34)[nH]c12 (stereo not given)	19%
CC(C)CCNC(=O)C1CCCN(C2CCN(CCc3ccccc3)CC2)C1 (stereo not given)	4%
CN1CCN(C2=Nc3ccccc3Nc3ccc(Cl)cc32)CC1	2%
Cc1ccccc1-c1nccc2c(=O)cc(C3=CCOCC3)oc12	-18%[39.2 µM]
Cc1ccc(CSc2ncc(Cl)c(C(=O)NCc3ccccc3)n2)cc1	24%
Cc1ccc(C)c(N2CCN(c3ccc(NC(=O)c4cccs4)cc3C(=O)O)CC2)c1	5.6µM*	CHIKV nsP2 cell=4%;CHIKV NSP2 FL=?;Furin counter=-23%;nsP2 NS23 pep=16µM*;Papain cs=7%;nsP2pro confirm=8µM*;HCV NS3 4A cs=4.1µM*
CC1CCN(c2ccc(NC(=O)c3cccc(Cl)c3)cc2C(=O)O)CC1	4.5µM*	CHIKV nsP2 cell=?;CHIKV NSP2 FL=-1%;Furin counter=?;nsP2 NS23 pep=0.46µM*;Papain cs=5%;nsP2pro confirm=7.1µM*;HCV NS3 4A cs=3.3µM*
O=C(Nc1cccc(Cl)c1)c1cc(-c2ccc[nH]2)n[nH]1	11%
OC(CN1CCN(c2cccc(Cl)c2)CC1)C(c1ccccc1)c1ccccc1 (stereo not given)	29%
COCCOc1cnc2ccn([C@H](C)c3nnc4c(F)cc(-c5cnn(C)c5)cn34)c(=O)c2c1	?	CHIKV nsP2 cell=3%;CHIKV NSP2 FL=-26%;Furin counter=-17%;nsP2 NS23 pep=-13%;Papain cs=3%;nsP2pro confirm=?;HCV NS3 4A cs=i
COc1ccc(C(=O)N2CCC(O)(CO)CC2)c(OC)c1OC	0%
COc1ccc(C2Nc3ccccc3C(=O)N2Cc2ccccc2)cc1COc1ccc(C)cc1 (stereo not given)	-7%
C[C@H](C(=O)NC1CCCC1)N(C(=O)Cn1nnc(-c2ccc3c(c2)OCO3)n1)C1CCCCC1	4%
Cc1c(P(=S)(c2ccccc2)c2ccccc2)c2ccccc2n1C(=O)NCc1ccccc1	-7%
CC(=O)O[C@@H]1c2c(C)coc2C(=O)[C@@]23O[C@@H]2CC[C@H](C)[C@@]13C	1%
C[C@H](N)[C@H](O)c1ccc(O)c(O)c1	?	CHIKV nsP2 cell=-65%;CHIKV NSP2 FL=?;Furin counter=-10%[17.3 µM];nsP2 NS23 pep=9µM*;Papain cs=-9%[17.2 µM];nsP2pro confirm=?;HCV NS3 4A cs=0.052µM*
COc1ccc(NC(=O)N[C@H]2CO[C@H]3[C@@H]2OC[C@@H]3n2nnnc2-c2ccccc2)cc1	-4%[39.2 µM]
O=C(Nc1ccccc1)OCc1c(-c2ccccc2)no[n+]1[O-]	-25%
CCCCS(=O)(=O)c1oc(-c2cccs2)nc1S(=O)(=O)c1ccc(F)cc1	?	CHIKV nsP2 cell=3.7µM*;CHIKV NSP2 FL=5.8µM*;Furin counter=3%;nsP2 NS23 pep=8.2µM*;Papain cs=-9%;nsP2pro confirm=5µM*;HCV NS3 4A cs=i
SMILES	nsP2pro inh	others
CC(=O)NCC(=O)N1CCC(c2cc(-c3ccc(F)cc3)n[nH]2)CC1	i
CCn1cnnc1CC1CCN(C(=O)c2[nH]nc3c2COc2ccccc2-3)CC1	-11%
COc1ccccc1NC(=O)C1=C(C)Nc2ncnn2C1c1ccc[nH]1 (stereo not given)	8.9µM*	CHIKV nsP2 cell=5%
COc1ccc(CC(=O)N2C[C@@H]3C[C@H](C2)c2c(-c4ccc(NC(C)=O)cc4)ccc(=O)n2C3)cc1	-5%
C/C(=C1/C(=O)Nc2ccc(NC(N)=O)cc21)c1ccc[nH]1	43%
O=C(O)CCc1ccc(-c2cccs2)n1CC(=O)Nc1ccccc1C(F)(F)F	10%	CHIKV nsP2 cell=-7%;CHIKV NSP2 FL=-23%;Furin counter=-16%;nsP2 NS23 pep=-30%;Papain cs=-16%;nsP2pro confirm=?;HCV NS3 4A cs=i
CCCCS(=O)c1sc2nc(-c3cccs3)cc(-c3ccccc3)c2c1N (stereo not given)	7µM*	CHIKV nsP2 cell=19%;CHIKV NSP2 FL=-24%;Furin counter=-18%;nsP2 NS23 pep=-23%;Papain cs=?;nsP2pro confirm=14µM*;HCV NS3 4A cs=i
CC(C)N1CCc2c(sc(NC(=O)C3CC3)c2-c2nc3ccccc3s2)C1	i
C/C(=N\NC(=O)C(NC(=O)c1ccccc1)c1n[nH]c(=O)c2ccccc12)c1cccc(Br)c1 (stereo not given)	9.9µM*	CHIKV nsP2 cell=41%;CHIKV NSP2 FL=-2%;Furin counter=-8%;nsP2 NS23 pep=-18%;Papain cs=-15%;nsP2pro confirm=-8%;HCV NS3 4A cs=i
Cc1cc(-c2nc3ccncc3[nH]2)c(C)[nH]1	i
CCc1c(C(=O)N2CCc3c(c(C(=O)O)nn3CC3CC3)C2)csc1C	1%
O=C(c1ccc(Cl)cc1)N(Cc1ccco1)Cc1ccco1	-9%
CC(C)=CC[C@H]1O[C@]2(O)C([C@H]3CCC4[C@@]5(C)CC[C@H](O[C@@H]6O[C@H](CO)[C@H](O)[C@H](O[C@@H]7O[C@H](CO)[C@@H](O)[C@H](O)[C@H]7O)[C@H]6O[C@@H]6O[C@@H](C)[C@H](O)[C@@H](O)[C@H]6O)C(C)(C)C5CC[C@@]4(C)[C@]3(C)[C@H]2O)[C@@]1(C)O (stereo not given in full)	4%[5.1 µM]
O=C(c1cnc(C2CC2)nc1)N1CCC2(CCNCC2CO)CC1 (stereo not given)	3%
CCc1cccc(NC(=O)N2CC(c3nnc(C(C)C)o3)C3(CCOCC3)C2)c1 (stereo not given)	1%
O=Cc1ccc(-c2ccc3ncnc(NCc4cccs4)c3c2)o1	i
O=C(N[C@H]1CCCc2c1cnn2-c1ccc(F)cc1F)c1ccccn1	i
C=C1CC[C@@H](O)[C@]2(C)CC[C@H]3C(=C)C(=O)O[C@@H]3[C@@H]12	12%
N[C@@H]1CCN(c2cnc3c(O)ccc(C(=O)O)c3c2)C1	i
Cc1ccc(-n2nc(C)c([C@@H]3C=C[C@@H](NCc4ccc(F)cc4)C3)c2C)cc1Cl	20%[39.2 µM]
COCCN1C(=O)c2cccn2CC1CNS(=O)(=O)Cc1ccccc1 (stereo not given)	2%
